# Assays:
# Experiment in all cases: growth inhibition (% activity, log2 RLU normalised to DMSO / staurosporine); higher = more growth inhibition
# Conditions in all cases: 33 µM
# DIPGX29 = tested on: DIPGX29 (H3.3 K27M diffuse intrinsic pontine glioma line)
# How it was run: (§1)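 For each approved drug, the growth-inhibition value is the replicate median of per-plate normalised CellTiter-Glo data. Luminescence was log2-transformed and expressed as % activity between solvent and positive control wells. Drugs were applied in triplicate at a single final concentration of about 33 μM for 7 days at 37 °C, 5% CO2 to pHGG cell lines and H9-derived neural stem cells.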
# DIPGX37 = tested on: DIPGX37 (H3.3 K27M diffuse intrinsic pontine glioma line)
# How it was run: as §1
# DIPGX7 = tested on: DIPGX7 (H3.3 K27M diffuse intrinsic pontine glioma line)
# How it was run: as §1
# DIPGX9 = tested on: DIPGX9 (diffuse intrinsic pontine glioma line)
# How it was run: as §1
# HGGX39 = tested on: HGGX39 (paediatric high-grade glioma line)
# How it was run: as §1
# HGGX6 = tested on: HGGX6 (H3.3 G34R paediatric high-grade glioma line)
# How it was run: as §1
# HNSC = tested on: HNSC
# How it was run: as §1
# SUDIPGIV = tested on: SUDIPGIV (diffuse intrinsic pontine glioma line)
# How it was run: as §1
# SUDIPGVI = tested on: SUDIPGVI (diffuse intrinsic pontine glioma line)
# How it was run: as §1
# SUDIPGXIII = tested on: SUDIPGXIII (diffuse intrinsic pontine glioma line)
# How it was run: as §1
SMILES,growth inhibition (DIPGX29) [%],growth inhibition (DIPGX37) [%],growth inhibition (DIPGX7) [%],growth inhibition (DIPGX9) [%],growth inhibition (HGGX39) [%],growth inhibition (HGGX6) [%],growth inhibition (HNSC) [%],growth inhibition (SUDIPGIV) [%],growth inhibition (SUDIPGVI) [%],growth inhibition (SUDIPGXIII) [%]
O[C@@H]1CO[C@H]2[C@@H]1OC[C@@H]2O,-2.46,0.0638,-2.43,-0.699,0.692,0.785,-3.92,-2.68,-0.216,
CCC(C)n1ncn(-c2ccc(N3CCN(c4ccc(OCC5COC(Cn6cncn6)(c6ccc(Cl)cc6Cl)O5)cc4)CC3)cc2)c1=O (configuration not stated),-0.782,1.27,1.59,1.24,4.33,1.37,7.95,1.44,1.98,
C=Cc1c(C)c2cc3nc(cc4[nH]c(cc5nc(cc1[nH]2)C(C)=C5CCC(=O)O)c(CCC(=O)OC)c4C)C1(C)C3=CC=C(C(=O)OC)C1C(=O)OC (configuration not stated),0.0791,-1.21,0.254,-0.022,1.95,0.712,2.35,-0.469,-1.11,-2.15
COC(=O)C1=CO[C@@H](O[C@@H]2O[C@H](CO)[C@@H](O)[C@H](O)[C@H]2O)[C@@H]2C(CO)=CC[C@H]12,-1.79,-0.171,-2.08,0.601,0.266,2.37,-2.11,-1.32,-2.76,
C[C@@H](O[C@H]1OCCN(Cc2nn(P(=O)(O)O)c(=O)[nH]2)[C@H]1c1ccc(F)cc1)c1cc(C(F)(F)F)cc(C(F)(F)F)c1,6.53,2.67,3.46,4.01,11.6,5.75,4.2,16.2,3.61,11.4
CC[C@H]1OC(=O)[C@H](C)[C@@H](O[C@H]2C[C@@](C)(OC)[C@@H](O)[C@H](C)O2)[C@H](C)[C@@H](O[C@@H]2O[C@H](C)C[C@H](N(C)C)[C@H]2O)[C@](C)(O)C[C@@H](C)[C@@H]2N[C@@H](COCCOC)O[C@H]([C@H]2C)[C@]1(C)O,-1.13,-1.4,-1.51,-0.804,-0.699,-1.07,-4.19,-1.28,-0.768,
CCCCCCCN(CC)CCCC(O)c1ccc(NS(C)(=O)=O)cc1 (configuration not stated),-0.358,0.859,2.25,1.97,2.78,0.985,-2.1,0.633,1.61,
CC1(C)O[C@@H]2C[C@H]3[C@@H]4C[C@H](F)C5=CC(=O)C=C[C@]5(C)[C@@]4(F)[C@@H](O)C[C@]3(C)[C@]2(C(=O)CO)O1,5.9,6.05,2.96,7.24,5.97,3.53,1.69,1.18,3.97,-0.393
C=C(c1ccc(C(=O)O)cc1)c1cc2c(cc1C)C(C)(C)CCC2(C)C,8.85,-3.45,11,10.4,12.4,9.38,14.6,6.25,9.87,
CCCN1CCCC[C@H]1C(=O)Nc1c(C)cccc1C,-0.141,1.83,0.26,0.846,2.25,1.44,-0.32,-1.01,0.908,
Cc1c(O)c(=O)ccn1C,-0.259,-0.497,-0.173,1.03,0.26,1.77,-3.85,-2.04,0.573,
CC1(C)S[C@@H]2[C@H](NC(=O)Cc3ccccc3)C(=O)N2[C@H]1C(=O)O,-0.211,1.76,0.712,0.921,2.76,0.0221,1.53,0.754,0.396,
COC(=O)[C@@H]1CC2=CC(=O)CC[C@]2(C)[C@@]23O[C@@H]2C[C@@]2(C)[C@@H](CC[C@@]24CCC(=O)O4)[C@H]13,0.0665,2.47,-0.276,0.756,1.45,1.56,-0.69,0.898,1.05,0.0503
CCCc1nc(C)c2c(=O)nc(-c3cc(S(=O)(=O)N4CCN(CC)CC4)ccc3OCC)[nH]n12,-1.2,-1.39,-0.617,0.618,1.97,2.02,-2.13,0.711,0.112,
N=C(N)c1ccc(N=NNc2ccc(C(=N)N)cc2)cc1,-2.11,-3.98,-0.967,-1.13,7.13,4.38,-4.44,15.4,0.511,
Cc1ccc(S(=O)(=O)NC(=O)NN2CCCCCC2)cc1,-1.75,0.973,-0.7,-1.05,0.24,1.06,-3.09,-2.7,-0.0433,
Cc1onc(-c2ccccc2)c1-c1ccc(S(N)(=O)=O)cc1,0.8,1.05,0.883,0.672,3.67,2.37,-0.462,-2.73,2.54,
Cc1ncc([N+](=O)[O-])n1CC(C)O (configuration not stated),-2.47,-0.804,-1.3,0.505,-1.86,0.138,-4.53,-1.52,-0.382,
CN(C)CCC=C1c2ccccc2CCc2ccccc21,0.114,2.57,1.28,1.79,5.11,2.03,0.41,1.93,2.05,
C#C[C@]1(O)CC[C@H]2[C@@H]3CCC4=CC(=O)CC[C@@H]4[C@H]3CC[C@@]21C,-0.22,3.5,1.4,2.42,4.07,7.23,6.68,-0.735,0.661,
CCn1cc(C(=O)O)c(=O)c2ccc(C)nc21,-2.16,-2.18,-0.91,0.0696,-0.871,0.278,-2.82,-0.499,-1.38,
C[C@@H](O)[C@H]1C(=O)N2C(C(=O)OCOC(=O)C(C)(C)C)=C(SC3CN(C4=NCCS4)C3)[C@H](C)[C@H]12,-0.211,2.3,0.926,0.809,1.15,0.471,-0.363,-0.736,2.12,

SMILES,growth inhibition (DIPGX29) [%],growth inhibition (DIPGX37) [%],growth inhibition (DIPGX7) [%],growth inhibition (DIPGX9) [%],growth inhibition (HGGX39) [%],growth inhibition (HGGX6) [%],growth inhibition (HNSC) [%],growth inhibition (SUDIPGIV) [%],growth inhibition (SUDIPGVI) [%],growth inhibition (SUDIPGXIII) [%]
C[C@]12CC[C@@H]3c4ccc(O)cc4CC[C@H]3[C@@H]1CC[C@@H]2O,-1.16,1.54,-0.611,-0.154,0.663,2.45,-4.69,-0.561,-3.66,1.49
CC(C)[C@H]1CC[C@H](C(=O)N[C@H](Cc2ccccc2)C(=O)O)CC1,-0.743,0.294,0.0113,0.231,1.32,1.09,-0.0956,-1.21,-0.179,
O=C(O)c1cccnc1Nc1cccc(C(F)(F)F)c1,-0.796,3.58,-0.0228,0.51,1.81,2.52,-1.26,-3.93,2.23,
CCC(C)(C)C(=O)O[C@H]1C[C@@H](C)C=C2C=C[C@H](C)[C@H](CC[C@@H]3C[C@@H](O)CC(=O)O3)[C@H]21,6.91,-7.26,9.48,1.4,15.7,11.3,60.4,19,-11.4,3.91
COc1ccc2cc(CCC(C)=O)ccc2c1,-3.29,-0.34,1.11,-2.24,0.174,-2.89,31.7,-0.544,-8.13,3.04
Cc1c(Nc2ncccc2C(=O)O)cccc1C(F)(F)F,0.454,2.84,0.522,1.64,1.78,3.08,1.18,-3.76,2.1,
Oc1c(Br)cc(Br)c2cccnc12,-0.427,0.213,1.4,1.88,2.61,1.93,-0.441,0.619,2.93,
C[C@@H](O)[C@H]1C(=O)N2C(C(=O)O)=C(S[C@@H]3CN[C@H](CNS(N)(=O)=O)C3)[C@H](C)[C@H]12,0.9,-1.74,3.79,-0.371,-0.0496,-2.09,28.8,-1.38,-5.58,-1.69
Cc1ncc([N+](=O)[O-])n1CCO,-0.678,-1.76,-1.15,0.881,1.6,-4.16,22.3,0.605,0.0318,-3.67
C#CC1(O)CCC2C3CCc4cc(OC)ccc4C3CCC21C (configuration not stated),0.518,-0.765,-0.178,1.8,0.428,1.53,-0.897,-1.25,2.06,-0.164
CC(C)NCC(O)COc1cccc2ccccc12 (configuration not stated),-0.19,-0.496,-0.508,1.12,0.98,0.0936,-3.29,-1.1,0.673,
CC[C@H]1OC(=O)[C@H](C)[C@@H](O[C@H]2C[C@@](C)(OC)[C@@H](O)[C@H](C)O2)[C@H](C)[C@@H](O[C@@H]2O[C@H](C)C[C@H](N(C)C)[C@H]2O)[C@](C)(O)C[C@@H](C)/C(=N\OCOCCOC)[C@H](C)[C@@H](O)[C@]1(C)O,-1.55,-0.523,-0.0281,1.56,1.63,0.659,-0.847,0.447,-0.66,
N#CC1(c2ccc(NC(=O)c3cccnc3NCc3ccncc3)cc2)CCCC1,1.93,-3.69,2.91,3.39,8.17,4.45,1.96,7.08,-1.37,
COc1cc2c(cc1OC)CC(=O)N(CCCN(C)C[C@H]1Cc3cc(OC)c(OC)cc31)CC2,-0.791,1.83,1.52,1.21,2.26,0.769,7.75,0.5,1.04,
CC(C)(C)C(=O)C(Oc1ccc(Cl)cc1)n1ccnc1 (configuration not stated),0.826,1.56,3.93,1.25,5.9,4.74,5.37,7.06,2.6,
O=c1ccc2ccccc2o1,0.12,0.196,-0.587,2.02,1.94,0.845,-0.623,-0.0159,1.45,
CCCCc1oc2ccccc2c1C(=O)c1cc(I)c(OCCN(CC)CC)c(I)c1,11.5,3.87,16.3,3.8,8.92,12.4,34.9,6.94,3.07,7.05
CN(C)CCC(c1ccc(Cl)cc1)c1ccccn1 (racemic),1.65,2.71,2.71,1.38,3.68,0.339,4.41,1.92,4.15,-0.538
CC(=O)OCC(=O)NCCCOc1cccc(CN2CCCCC2)c1,-1.28,1.04,-1.47,-0.989,-1.44,0.942,-4.85,-2.05,-0.427,-1.04
CN/C(=N\CCSCc1nc[nH]c1C)NC#N,0.842,1.91,1.01,0.766,1.68,1.98,0.707,-0.184,2.38,0.0177
Clc1ccc2c(c1)C(N1CCNCC1)=Nc1ccccc1O2,0.461,1.52,1.07,1.29,4.43,-0.239,0.635,0.284,2.1,0.741
CC(=O)O[C@]1(C(C)=O)CC[C@H]2[C@@H]3C[C@H](C)C4=CC(=O)C=C[C@]4(C)[C@@]3(F)[C@@H](O)C[C@@]21C,1.69,3.28,0.393,5.69,4.16,-1.08,0.0126,-1.42,3.88,1.16
